Data taken from PubChem BioAssay (NCI).
This is part of a sample that, as a whole, favours compounds with a hit. Of some 79,000 tested, about 15% had one in any assay. Activity calls are given as the source filed them. No stated cut-off is given here; in the data, active means growth inhibition above about 70%; inactive means the rest.

Legend:
[1] = NCI Yeast Anticancer Drug Screen. Data for the wt1 strain (AID 149);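 further: 0% = growth of vehicle-treated wt1 cultures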; conditions: S. cerevisiae wt1 strain (SPY 50644) growth inhibition, active compounds read high
How it was run: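 Measured: growth of wt1 yeast under compound versus vehicle treatment, reported as inhibition.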

[2] = NCI Yeast Anticancer Drug Screen. Data for the rad50EPP+ strain (AID 151);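 further: 0% = growth of vehicle-treated control cultures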; conditions: S. cerevisiae rad50 mutant strain, active compounds read high
How it was run: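 Strain rad50EPP+; compound exposure; % growth inhibition vs vehicle.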

[3] = NCI Yeast Anticancer Drug Screen. Data for the mgt1 strain (AID 153); conditions: S. cerevisiae mgt1 mutant growth inhibition, active compounds read high
How it was run: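 Read-out: yeast growth inhibition vs vehicle control. Strain mgt1, drawn from a panel altered in DNA damage repair or cell cycle control.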

[4] = NCI Yeast Anticancer Drug Screen. Data for the rad50 strain (AID 155);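 further: 0% = growth of vehicle-only cultures of the same strain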; conditions: S. cerevisiae rad50 strain growth inhibition, active compounds read high
How it was run: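 Growth of the mutant yeast was measured after compound exposure and referenced to vehicle-treated cultures.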

[5] = NCI Yeast Anticancer Drug Screen. Data for the mec2-1 strain (AID 157); conditions: S. cerevisiae mec2-1 strain, active compounds read high
How it was run: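 Cells of the genetically defined mec2-1 yeast strain are incubated with test compound. Inhibition of growth is calculated against vehicle-treated controls.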

[6] = NCI Yeast Anticancer Drug Screen. Data for the rad14 strain (AID 159);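 further: 0% = growth of vehicle-treated control cultures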; conditions: S. cerevisiae rad14 strain growth inhibition, active compounds read high
How it was run: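 Here, inhibition of yeast growth was measured after compound exposure, using a strain with a genetic defect in DNA damage repair and vehicle-treated cultures as the reference.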

[7] = NCI Yeast Anticancer Drug Screen. Data for the sgs1 mgt1 strain (AID 161);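 further: 0% = growth of cultures given vehicle only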; conditions: S. cerevisiae sgs1 mgt1 strain, active compounds read high
How it was run: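 Read-out: growth inhibition vs vehicle controls. Cells: mutant yeast strain deficient in DNA damage repair.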

[8] = NCI Yeast Anticancer Drug Screen. Data for the CLN2oe strain (AID 163);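 further: 0% = growth of vehicle-only control cultures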; conditions: S. cerevisiae CLN2oe strain, active compounds read high
How it was run: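 Strain altered in cell-cycle control, incubated with compound; growth compared to solvent-treated controls.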

[9] = NCI Yeast Anticancer Drug Screen. Data for the cln2 rad14 strain (AID 165);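 further: 0% = growth equal to vehicle treated cultures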; conditions: S. cerevisiae cln2 rad14 strain, active compounds read high
How it was run: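 The screen exposed genetically defined yeast (cln2 rad14) to test compounds and scored growth inhibition relative to vehicle-treated controls.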

[10] = NCI Yeast Anticancer Drug Screen. Data for the bub3 strain (AID 167); conditions: S. cerevisiae bub3 mutant strain, active compounds read high
How it was run: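 Whole-cell yeast assay. The mutant strain was incubated with compounds, and growth inhibition was determined by comparison with vehicle-treated cells.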

[11] = NCI Yeast Anticancer Drug Screen. Data for the wt2 strain (AID 169);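 further: 0% = growth of vehicle-treated yeast cultures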; conditions: S. cerevisiae wt2 strain growth inhibition, active compounds read high
How it was run: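 Steps: yeast strain treated with compound; growth recorded; inhibition calculated relative to cultures given vehicle alone.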

[12] = NCI Yeast Anticancer Drug Screen. Data for the mlh1 strain (AID 171);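 further: 0% = growth of vehicle-treated control cultures of the same strain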; conditions: S. cerevisiae mlh1 strain growth inhibition, active compounds read high
How it was run: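 Yeast screen: mutant strain plus compound, growth scored against vehicle control wells.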

[13] = NCI Yeast Anticancer Drug Screen. Data for the sgs1 strain (AID 173);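 further: 0% = growth of vehicle-only control cultures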; conditions: S. cerevisiae sgs1 mutant, active compounds read high
How it was run: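 Inhibition of yeast growth served as the measure. The mutant strain was treated with each compound, and growth was normalised to cultures receiving vehicle alone.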

[14] = NCI Yeast Anticancer Drug Screen. Data for the mlh1 rad18 strain (AID 175); conditions: S. cerevisiae mlh1 rad18 strain growth inhibition, active compounds read high
How it was run: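 Compound-treated yeast growth, normalised to vehicle controls. Strain bears defined DNA repair mutations.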

[15] = NCI Yeast Anticancer Drug Screen. Data for the rad18 strain (AID 177); conditions: S. cerevisiae rad18 mutant growth inhibition, active compounds read high
How it was run: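 Inhibition values reflect reduced yeast growth compared with vehicle-treated controls, using a strain engineered with a DNA damage repair defect.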

[16] = at 5.0 µM (retest, dose inferred, filed as 0.5)
[17] = at 50.0 µM (retest, dose inferred, filed as 5.0)

Measured: growth inhibition

COC(=O)C1=C(C(=O)OC)CC(n2nnc(C(=O)OC)c2C(=O)OC)=CC1
inactive: [1]; at 1.2 µM 0% | [1]; at 3.7 µM 0% | [1]; at 11.0 µM -1% | [1]; at 33.0 µM -1% | [1]; at 100.0 µM -2% | [2]; at 1.2 µM -2% | [2]; at 3.7 µM -2% | [2]; at 11.0 µM -3% | [2]; at 33.0 µM -3% | [2]; at 100.0 µM 1% | [3]; at 1.2 µM -1% | [3]; at 3.7 µM 1% | [3]; at 11.0 µM -2% | [3]; at 33.0 µM -2% | [3]; at 100.0 µM -6% | [4]; at 1.2 µM -1% | [4]; at 3.7 µM -3% | [4]; [16] -1% | [4]; at 11.0 µM -3% | [4]; at 33.0 µM -2% | [4]; [17] 0% | [4]; at 50.0 µM 43.4% | [4]; at 100.0 µM -4% | [5]; at 1.2 µM -4% | [5]; at 3.7 µM -6% | [5]; [16] -1% | [5]; at 11.0 µM -5% | [5]; at 33.0 µM -4% | [5]; [17] -1% | [5]; at 50.0 µM 1.2% | [5]; at 100.0 µM -9% | [6]; at 1.2 µM 0% | [6]; at 3.7 µM 3% | [6]; at 11.0 µM 4% | [6]; at 33.0 µM 3% | [6]; at 100.0 µM 1% | [7]; [16] 6% | [7]; [17] -6% | [7]; at 50.0 µM 0.5% | [8]; at 1.2 µM -7% | [8]; at 3.7 µM -3% | [8]; at 11.0 µM -4% | [8]; at 33.0 µM -1% | [8]; at 100.0 µM -7% | [9]; [16] -2% | [9]; [17] -2% | [9]; at 50.0 µM -9.5% | [10]; at 1.2 µM -4% | [10]; at 3.7 µM -4% | [10]; [16] -1% | [10]; at 11.0 µM -3% | [10]; at 33.0 µM -6% | [10]; [17] 1% | [10]; at 50.0 µM -4.1% | [10]; at 100.0 µM -2% | [11]; at 1.2 µM -1% | [11]; at 3.7 µM -2% | [11]; at 11.0 µM -1% | [11]; at 33.0 µM -2% | [11]; at 100.0 µM -3% | [12]; at 1.2 µM -1% | [12]; at 3.7 µM -2% | [12]; at 11.0 µM -2% | [12]; at 33.0 µM -1% | [12]; at 100.0 µM -3% | [13]; at 1.2 µM -1% | [13]; at 3.7 µM -1% | [13]; at 11.0 µM -2% | [13]; at 33.0 µM -2% | [13]; at 100.0 µM 0% | [14]; [16] -2% | [14]; [17] 44% | [14]; at 50.0 µM 4.4% | [15]; at 1.2 µM 0% | [15]; at 3.7 µM 1% | [15]; at 11.0 µM 0% | [15]; at 33.0 µM -1% | [15]; at 100.0 µM 1%

O=C(O)c1c2ccc(Cl)cc2nc2[nH]c(=O)[nH]c(=O)c12
inactive: [1]; at 1.2 µM -37% | [1]; at 3.7 µM -35% | [1]; at 11.0 µM -44% | [1]; at 33.0 µM -38% | [1]; at 100.0 µM -18% | [2]; at 1.2 µM -13% | [2]; at 3.7 µM -46% | [2]; at 11.0 µM -10% | [2]; at 33.0 µM 28% | [2]; at 100.0 µM 50% | [3]; at 1.2 µM -37% | [3]; at 3.7 µM -31% | [3]; at 11.0 µM -35% | [3]; at 33.0 µM -5% | [3]; at 100.0 µM 17% | [4]; at 1.2 µM -56% | [4]; at 3.7 µM -28% | [4]; [16] 47% | [4]; at 11.0 µM -32% | [4]; at 33.0 µM -23% | [4]; [17] 45% | [4]; at 50.0 µM 29.4% | [4]; at 100.0 µM 36% | [5]; at 1.2 µM -63% | [5]; at 3.7 µM -50% | [5]; [16] 47% | [5]; at 11.0 µM -37% | [5]; at 33.0 µM -43% | [5]; [17] 52% | [5]; at 50.0 µM 36.9% | [5]; at 100.0 µM -30% | [6]; at 1.2 µM -14% | [6]; at 3.7 µM -16% | [6]; at 11.0 µM -21% | [6]; at 33.0 µM -22% | [6]; at 100.0 µM 3% | [7]; [16] 13% | [7]; [17] 26% | [7]; at 50.0 µM 27.6% | [8]; at 1.2 µM -45% | [8]; at 3.7 µM -33% | [8]; at 11.0 µM -24% | [8]; at 33.0 µM -13% | [8]; at 100.0 µM -1% | [9]; [16] 64% | [9]; [17] 12% | [9]; at 50.0 µM 9.2% | [10]; at 1.2 µM -57% | [10]; at 3.7 µM -40% | [10]; [16] 36% | [10]; at 11.0 µM -29% | [10]; at 33.0 µM -5% | [10]; at 100.0 µM 50% | [11]; at 1.2 µM -30% | [11]; at 3.7 µM -33% | [11]; at 11.0 µM -25% | [11]; at 33.0 µM -23% | [11]; at 100.0 µM 4% | [12]; at 1.2 µM -29% | [12]; at 3.7 µM -24% | [12]; at 11.0 µM -29% | [12]; at 33.0 µM -11% | [12]; at 100.0 µM 30% | [13]; at 1.2 µM -39% | [13]; at 3.7 µM -31% | [13]; at 11.0 µM -26% | [13]; at 33.0 µM -10% | [13]; at 100.0 µM 1% | [14]; [16] 45% | [14]; [17] 54% | [14]; at 50.0 µM 31.7% | [15]; at 1.2 µM -21% | [15]; at 3.7 µM -17% | [15]; at 11.0 µM -9% | [15]; at 33.0 µM -1% | [15]; at 100.0 µM 7%
active: [10]; [17] 82% | [10]; at 50.0 µM 79.5%

CCN(CC)CCNc1ccc2nc(C)n3c4ccc(OC)cc4c(=O)c1c23
inactive: [2]; at 1.2 µM 9% | [2]; at 3.7 µM 9% | [2]; at 11.0 µM 3% | [2]; at 33.0 µM 17% | [2]; at 100.0 µM 31% | [3]; at 1.2 µM 36% | [3]; at 3.7 µM 27% | [3]; at 11.0 µM 18% | [3]; at 33.0 µM 26% | [3]; at 100.0 µM 16% | [4]; at 1.2 µM 41% | [4]; at 3.7 µM 45% | [4]; at 11.0 µM 63% | [4]; at 50.0 µM -12.5% | [5]; at 1.2 µM 32% | [5]; at 3.7 µM 39% | [5]; [16] 16% | [5]; at 11.0 µM 37% | [5]; at 33.0 µM 40% | [5]; [17] 52% | [5]; at 50.0 µM 22.8% | [5]; at 100.0 µM 32% | [6]; at 1.2 µM 33% | [6]; at 3.7 µM 24% | [6]; at 11.0 µM 27% | [6]; at 33.0 µM 30%
active: [4]; [16] 84% | [4]; at 33.0 µM 82% | [4]; [17] 95% | [4]; at 100.0 µM 87%
